This passage reports Potency and activity change, negative = cytotoxicity results from PubChem BioAssay (Tox21).

Inconclusive results are not listed. Entries that show only a call come without a potency. A number with no mark means an inactive call. Calls of active or inactive are those of the source. The call rests on the fitted dose curve.
Potency means the concentration at half of the fitted maximal effect.

The test in a line: qHTS assay to identify small molecule agonists of the progesterone receptor (PR) signaling pathway - cell viability counter screen (AID 1346799). Further: nearly all actives have a fitted effect of over 45% in size. The settings on record: PR-UAS-bla HEK293T viability, CellTiter-Glo luminescence, 16 h; series mostly up to 92.4 µM. An excerpt:
National Center for Advancing Translational Sciences [NCATS]
NIH Chemical Genomics Center [NCGC]
U.S. Environmental Protection Agency [EPA]
National Institutes of Environmental Health Sciences [NIEHS]
National Toxicology Program [NTP]
U.S. Food and Drug Administration [FDA]
Progesterone receptor (PR), a nuclear hormone receptor, plays an important role in development, metabolic homeostasis and reproduction. It is activated by the steroid hormone progesterone. Endocrine disrupting chemicals (EDCs) and their interactions with steroid hormone receptors like PR causes disruption of normal endocrine function. To identify the compounds that stimulate PR signaling, a PR-UAS-bla GripTite cell line i.e. PR-UAS-bla HEK293T (Invitrogen, Carlsbad, CA, USA) containing a beta-lactamase reporter gene under the control of an UAS response element was used to screen Tox21 10K compound library. The cytotoxicity of the Tox21 compound library against the PR-bla cell line was tested in parallel by measuring the cell viability using CellTiter-Glo assay in the same wells.
Tox21 Assay Protocol Summary:
PR-UAS-bla HEK293T cells were dispensed at 3,000 cells/5 uL of assay medium containing 2% charcoal stripped FBS per well into black wall/clear-bottom 1536-well plates using a Multidrop Combi (ThermoFisher Scientific, Waltham, MA) dispenser. After the assay plates were incubated at a 37C and 5% CO2 for 6 hr, 23 nL of compounds dissolved in DMSO, positive controls or DMSO only was transferred to the assay plate by a Pintool station (Kalypsys, San Diego, CA). The plates were incubated at 37C and 5% CO2 for 16 hr. Then 1 uL of LiveBLAzer B/G FRET substrate was added using a Flying Reagent Dispenser (FRD, Aurora Discovery, San Diego, CA), the plates were incubated at room temperature for 2 hours, and fluorescence intensity was measured by an Envision plate reader (PerkinElmer, Shelton, CT). For cell viability readout that measures cytotoxicity, 4 uL/well of CellTiter-Glo reagent was added into the assay plates using a FRD. After 30 min incubation at room temperature, the luminescence intensity in the plates was measured using a ViewLux (PerkinElmer) plate reader.
A general note: Quantitative high-throughput screening tests each substance at several concentrations.
`CC(Cc1ccccc1)(NC(=O)CN)c1ccccc1` (stereo not given): the Potency result was “inactive”.
Still for that read-out and setting: then `Cc1ccc(NC=O)c(C)c1`, with “inactive”.
Still for that read-out and setting: the same measure for `CCCCOC(=O)C(C)Oc1ccc(Oc2ccc(C(F)(F)F)cn2)cc1` (stereo not given): “inactive”; for `Clc1cccc(C(c2ccc3nc[nH]c3c2)n2ccnc2)c1` (stereo not given): “inactive”.
For `CC(C)(O)C(=O)O`, the Potency result was “inactive”.
Take `O=C1OC(=O)C2CC=CCC12` (stereo not given): the Potency entry is “inactive”.
On the same count and under the same terms, the same measure for `O=C(O)c1cccc(C(=O)O)c1C(=O)O`: 34.7 µM (active).
Same read-out and setting: the same measure for `CC(C)C/C=C(\C=O)c1ccccc1`: “inactive”; for `CCOc1ccc2c(c1)C(C)CC(C)(C)N2` (stereo not given): “inactive”.
The same measure, in the same setting: the same measure for `O=C(C1CCCCC1)N1CC(=O)N2CCCc3ccccc3C2C1` (stereo not given): “inactive”; for `Cc1nc2sccn2c(=O)c1CCN1CCC(=C(c2ccc(F)cc2)c2ccc(F)cc2)CC1`: 29.8 µM (active).
`CC(=O)CC/C=C(\C)CC/C=C(\C)CC/C=C(\C)CCC=C(C)C`: the Potency result was “inactive”.
Same read-out and setting: the same measure for `O=C(O)c1ccc(O)c(O)c1`: “inactive”; for `CCC(=O)O[C@@H]1C[C@H]2CC[C@]1(C)C2(C)C`: “inactive”; for `CCc1c(C)[nH]c2c1C(=O)C(CN1CCOCC1)CC2` (stereo not given): “inactive”.
On the same count and under the same terms, then `S=c1[nH][nH]c(=S)s1`, with “inactive”; and `CC(C)CCCCCOC(=O)CS`, with “inactive”.
In the case of `c1ccc(-c2ccc(-c3ccccc3)cc2)cc1`, the activity change, negative = cytotoxicity was 0% [at 19 µM].
For the compound `C/C(=C(\CCO)SS/C(CCO)=C(\C)N(C=O)Cc1cnc(C)nc1N)N(C=O)Cc1cnc(C)nc1N`, the Potency result is “inactive”.
With `CC(C)=CCCC(C)C=O` (stereo not given), the Potency entry was “inactive”.
The same measure, in the same setting: the same measure for `O=Cc1ccc(Cl)c([N+](=O)[O-])c1`: “inactive”; for `OCCOc1cccc(OCCO)c1`: “inactive”; for `OCCCO`: “inactive”.
Still for that read-out and setting: the same measure for `CC(C)=CCC[C@H](C)CCO`: “inactive”; for `COC(=O)/C=C/C(C)=C\C=C\C(C)=C\C=C\C=C(C)\C=C\C=C(C)\C=C\C(=O)O`: “inactive”; for `CCOC(C)OCC`: “inactive”.
Same read-out and setting: then `Cc1cc(C)n(CO)n1`, with “inactive”.
Consider `Nc1nc(Cl)nc2c1ncn2[C@H]1C[C@H](O)[C@@H](CO)O1`, for which the Potency entry is “inactive”.
`COc1cccc([C@H](O)C2CCN(CCc3ccc(F)cc3)CC2)c1OC`: the Potency entry is “inactive”.
Consider `CCCCCCOC(=O)c1ccccc1`, for which the Potency was 17.2 µM (active).
Same read-out and setting: then `CC1(C)[C@@H]2CC[C@]3(C2)[C@@H]1C(=O)CCC3(C)C`, with 27.3 µM (active); and `CCc1ccc2c(c1)C(=O)c1ccccc1C2=O`, with “inactive”.
Regarding `O=C(O)c1ccc2c(c1)nc(C(=O)NC1CCN(C3CC3)CC1)n2Cc1cc(-c2ccc(Cl)s2)on1`, the activity change, negative = cytotoxicity was -20.4% [at 19 µM].
Turning to `CC1(C)CC(O)CC(C)(C)N1[O]`, the Potency entry was “inactive”.
Still for that read-out and setting: the same measure for `CCC(C(=O)O)c1ccc(N2Cc3ccccc3C2=O)cc1` (stereo not given): “inactive”.
As to `CCCCCCCCS`, the Potency entry was “inactive”.
Same read-out and setting: then `C[C@H]1C[C@H]2[C@@H]3CCC4=CC(=O)C=C[C@]4(C)[C@@]3(F)[C@@H](O)C[C@]2(C)[C@@]1(O)C(=O)COP(=O)(O)O`, with “inactive”; and `CCC1=C(C)CN(C(=O)NCCc2ccc(S(=O)(=O)NC(=O)NC3CCC(C)CC3)cc2)C1=O` (stereo not given), with “inactive”; and `O=C(O)c1cc(C(=O)O)cc([N+](=O)[O-])c1`, with “inactive”.
Same read-out and setting: the same measure for `C[C@H](CN1CCCC1)C(=O)c1ccc(C(F)(F)F)cc1`: “inactive”.
